Data from PMC12431657, “Discovery and mechanistic insights of dibenzoylmethane as a broad spectrum inhibitor of coronavirus” (PLOS Pathogens, 2025).
Like-named read-outs stand apart in the source and are kept apart here. The campaign covered roughly 3,300 compounds. About 60 (2%) showed an effect of 50% or more. The sample holds strong results, similar compounds and a random draw of the others, so the mix is not that of the screen. Bridge positions count the residues as written; N and C are the ends. Square brackets hold non-standard residues; d marks the D form. Peptide text beside a SMILES is read from it. * marks the point of attachment. Ileψ(thiazoline)Cys = CC[C@H](C)[C@H](N)C1=N[C@H](C(=O)*)CS1; dOrn = NCCC[C@@H](N)C(=O)O

Test system: HCoV-OC43
Parameters: species or system RD; HTS, protection from HCoV-OC43 induced cell death, luminescent cell viability (CellCounting-Lite 2.0), inhibition rate
Settings: 24 h post infection, 1 h compound pre-incubation, 10 µM, inhibitor

Structure (SMILES) | OC43 Inhibition rate | OC43 Inhibition rate (OC43 Inhibition rate, 24 h)
CC(C)=CCC12Oc3cc(O)ccc3C1(O)Oc1cc(O)c([C@H]3C=C(C)C[C@@H](c4ccc(O)cc4O)[C@@H]3C(=O)c3ccc(O)cc3O)c(O)c1C2=O (stereo partly shown) [Sanggenon D] | 42.1% | 
CC(C)(O)[C@H]1CC[C@@](C)([C@H]2[C@@H](O)C[C@@]3(C)[C@@H]4C[C@H](O)[C@H]5C(C)(C)[C@@H](O)CC[C@@]56C[C@@]46CC[C@]23C)O1 [Cyclogalegenin] | 8.4% | 
CC(C)(O)[C@@H]1CC[C@](C)([C@H]2[C@@H](O)C[C@@]3(C)[C@@H]4C[C@H](O)[C@H]5C(C)(C)[C@@H](O)CC[C@@]56C[C@@]46CC[C@]23C)O1 [Cycloastragenol] | 0.7% | 
CN[C@@H](C)[C@H]1[C@H](O)C[C@@]2(C)[C@@H]3CC[C@H]4C(C)(C)[C@@H](NC)CC[C@@]45C[C@@]35CC[C@]12C [Cyclovirobuxine D] | 109.3% | 
NCC(O)c1ccccc1 (stereo not shown) [2-Amino-1-phenylethanol] | 0% | 
O=C(O)c1ccc(O)cc1 [4-Hydroxybenzoic acid] | 0.1% | 
C[C@@H](O)CO [(R)-(-)-1,2-Propanediol] | -0.2% | 
COc1cc(CNC(=O)CCCC/C=C/C(C)C)ccc1O[C@@H]1O[C@H](CO)[C@@H](O)[C@H](O)[C@H]1O [Capsaicin β-D-glucopyranoside] | 0.3% | 
CC1=CC(=O)[C@@H]2C[C@H]1C2(C)C [Verbenone] | -0.2% | 
C=C1[C@@H](O)[C@]2(O)OC[C@]34[C@H]2[C@@]2(C)[C@H](O)C(=O)C=C(C)[C@@H]2C[C@H]3OC(=O)[C@H](O)[C@@]14O [Eurycomanone] | 54.5% | 
O=C(O)c1ccncc1 [Isonicotinic acid] | -0.2% | 
O=C(O)C(CO)c1ccccc1 (stereo not shown) [Tropic acid] | 0.5% | 
CCC(C)(C)C(=O)O[C@H]1C[C@@H](C)C=C2C=C[C@H](C)[C@H](CC[C@@H](O)C[C@@H](O)CC(=O)O)[C@H]21 [Simvastatin acid (ammonium)] | 5% | 
CC[C@H](C)[C@H](N)C1=N[C@H](C(=O)N[C@@H](CC(C)C)C(=O)N[C@H](CCC(=O)O)C(=O)N[C@H](C(=O)N[C@H]2CCCCNC(=O)[C@H](CC(N)=O)NC(=O)[C@@H](CC(=O)O)NC(=O)[C@H](Cc3cnc[nH]3)NC(=O)[C@@H](Cc3ccccc3)NC(=O)[C@H]([C@@H](C)CC)NC(=O)[C@@H](CCCN)NC2=O)[C@@H](C)CC)CS1 [Bacitracin] ({Ileψ(thiazoline)Cys}-L[dE]IK[dOrn]I[dF]H[dD]N; lactam 4-C) | -0.3% | 
CCCCCCCCCC(=O)N[C@@H](Cc1c[nH]c2ccccc12)C(=O)N[C@H](CC(N)=O)C(=O)N[C@@H](CC(=O)O)C(=O)N[C@@H]1C(=O)NCC(=O)N[C@@H](CCCN)C(=O)N[C@@H](CC(=O)O)C(=O)N[C@H](C)C(=O)N[C@@H](CC(=O)O)C(=O)NCC(=O)N[C@H](CO)C(=O)N[C@@H]([C@H](C)CC(=O)O)C(=O)N[C@@H](CC(=O)c2ccccc2N)C(=O)O[C@@H]1C [Daptomycin] | 62.7% | 
CC(C)[C@@H]1NC(=O)CNC(=O)[C@H](C)NC(=O)[C@H](Cc2c[nH]c3ccccc23)NC(=O)[C@H](C)NC1=O [Segetalin B] (cyclo(AGVAW)) | -0.5% | 
CN1C[C@@H]2C[C@H](C1)c1cccc(=O)n1C2 [N-Methylcytisine] | -2.8% | 
C=C1CCOC1=O [Tulipalin A] | 28.2% | 
Oc1ccc2ccc3cccc4ccc1c2c34 [1-Hydroxypyrene] | 16.8% | 
CC1(C)[C@@H](O)CC[C@]2(C)[C@H]3CC=C4[C@@H]5C[C@@]6(C)C[C@H](OC6=O)[C@]5(C)CC[C@@]4(C)[C@]3(C)CC[C@@H]12 [Wilforlide A] | 0.1% | 

Structure (SMILES) | OC43 Inhibition rate | OC43 Inhibition rate (OC43 Inhibition rate, 24 h)
O=C(N[C@@H](Cc1ccccc1)C(=O)N[C@H](CO)Cc1ccccc1)c1ccccc1 [Aurantiamide] | 1% | 
CC(C)=CCc1cc2c(cc1O)oc(=O)c1c3ccc(O)cc3oc21 [Psoralidin] | 0% | 
COc1c(CC=C(C)C)c(O)cc2oc(=O)c3c4ccc(O)cc4oc3c12 [Neoglycyrol] | 113.3% | 
COc1c(CC=C(C)C)c(O)cc2oc(=O)c(-c3ccc(O)cc3O)cc12 [Glycycoumarin] | 0.9% | 
Cc1c(C)c2c(c(C)c1O)CC[C@@](C)(CCCC(C)CCCC(C)CCCC(C)C)O2 (stereo in doubt) [rel-α-Vitamin E] | 5.5% | 
CC1(C)CC[C@]2(C(=O)O[C@@H]3O[C@H](CO)[C@@H](O)[C@H](O)[C@H]3O)CC[C@]3(C)C(=CC[C@@H]4[C@@]5(C)CC[C@H](O[C@@H]6O[C@H](C(=O)O)[C@@H](O[C@@H]7O[C@@H](CO)[C@H](O)[C@H]7O)[C@H](O)[C@H]6O)C(C)(C)[C@@H]5CC[C@]43C)[C@@H]2C1 [Araloside A] | 1.5% | 
COc1cc2oc(-c3ccccc3)cc(=O)c2c(OC)c1OC [5,6,7-Trimethoxyflavone] | 0.1% | 
COc1cc(-c2c3c(c(O)c4cc5c(cc24)OCO5)COC3=O)cc(OC)c1OC [Tetradehydropodophyllotoxin] | 1% | 
COC(=O)CC/C(C)=C/Cc1c(O)c2c(c(C)c1OC)COC2=O [Methyl mycophenolate] | 61.8% | 
COc1c(C)c2c(c(O)c1C/C=C(\C)CCC(=O)O)C(=O)OC2 [Mycophenolic acid] | 36.2% | 
O=C(O)c1cn[nH]c1 [4-Carboxypyrazole] | 0.1% | 
C=C(C(=O)O)[C@@H]1CC[C@@H](C)[C@@H]2CCC(C)=C[C@@H]21 [Artemisic acid] | 4.6% | 
Cc1ncc(C[n+]2csc(CCO)c2C)c(N)n1 [Thiamine monochloride] |  | 2.4%
C[S@@+]([O-])CCCCN=C=S [(R)-sulforaphane] | 71.2% | 
CC1=CCCC(C)(C)[C@H]1/C=C/C(C)=C/C=C/C(C)=C/C=C/C=C(C)/C=C/C=C(C)/C=C/C1=C(C)CCCC1(C)C [α-Carotene] | 19.1% | 
O=c1ccc2nccc3c4ccccc4n1c23 [Canthin-6-one] | -0.9% | 
O=C(/C=C/c1ccc(O)c(O)c1)O[C@H]1[C@H](O)C[C@](O)(C(=O)O)C[C@H]1OC(=O)/C=C/c1ccc(O)c(O)c1 [3,4-Dicaffeoylquinic acid] | 6.5% | 
C[N+](C)(C)[O-] [Trimethylamine N-oxide (dihydrate)] |  | -1.8%
CC(C)C[C@H](NC(=O)[C@@H](O)[C@H](N)Cc1ccccc1)C(=O)O [Bestatin] |  | 1.8%
COc1cc(O)c(CC=C(C)C)c2c1C(=O)CC(c1ccc(O)cc1)O2 (stereo not shown) [Isoxanthohumol] | 30.2% | 

Structure (SMILES) | OC43 Inhibition rate | OC43 Inhibition rate (OC43 Inhibition rate, 24 h)
CC(C)=CCc1cc2c(cc1O)O[C@H](c1ccc(O)cc1)CC2=O [Bavachin] | 66.9% | 
O=C1C[C@@H](c2ccc(O)cc2)Oc2cc(O)ccc21 [Liquiritigenin] | 0.2% | 
COc1cc(O)c(CC=C(C)C)c2c1C(=O)C[C@@H](c1ccc(O)cc1)O2 [(2S)-Isoxanthohumol] | 48.2% | 
COc1cc2c(cc1CC=C(C)C)C(=O)C[C@@H](c1ccc(O)cc1)O2 [Bavachinin] | 20.3% | 
O=C1C[C@@H](c2ccc(O)c(O)c2)Oc2c1ccc(O[C@@H]1O[C@H](CO)[C@@H](O)[C@H](O)[C@H]1O)c2O [Flavanomarein] | -5.7% | 
CC(C)=CCc1cc([C@@H]2CC(=O)c3ccc(O)c(CC=C(C)C)c3O2)ccc1O [Glabrol] | 55.6% | 
O=C1C[C@@H](c2ccc(O)c(O)c2)Oc2cc(O)cc(O)c21 [Eriodictyol] | 0.2% | 
CC(C)=CCc1c(O)cc2c(c1O)C(=O)C[C@@H](c1ccc(O)cc1)O2 [(2S)-6-Prenylnaringenin] | 54.9% | 
C[C@H](CCC(=O)NCCS(=O)(=O)O)[C@H]1CC[C@H]2[C@@H]3C[C@H](O)[C@@H]4C[C@H](O)CC[C@]4(C)[C@H]3CC[C@]12C [Taurohyodeoxycholic acid] | -1.1% | 
COc1cccc(O)c1C(=O)O [2-Hydroxy-6-methoxybenzoic acid] | 0% | 
CCCCCCC/C=C\C(=O)O [(Z)-2-Decenoic acid] | 29.5% | 
CC(C)=CCC1C(=O)C(C(=O)CC(C)C)=C(O)C(O)(CC=C(C)C)C1=O (stereo not shown) [Humulone] | -1% | 
Oc1ccc(O)c(O)c1 [1,2,4-Trihydroxybenzene] | -0.2% | 
COc1c2c(cc3oc(C)cc(=O)c13)OC(C(C)(C)O[C@@H]1O[C@H](CO)[C@@H](O)[C@H](O)[C@H]1O)C2 (stereo partly shown) [5-O-Methylvisammioside] | 0.3% | 
COc1cc(O)ccc1/C=C/C(=O)c1ccc(O)cc1 [Echinatin] | 46.1% | 
C=C(C)[C@H](C)c1cc(/C=C/C(=O)c2ccc(O)cc2)c(OC)cc1O [Licochalcone E] | 55.6% | 
COc1c(/C=C/C(=O)c2ccc(O)cc2)ccc(O)c1O [Licochalcone B] | 45.6% | 
O=C1C[C@@H](c2ccc(O[C@@H]3O[C@H](CO)[C@@H](O)[C@H](O)[C@H]3O)cc2)Oc2cc(O[C@@H]3OC[C@](O)(CO)[C@H]3O)ccc21 [Liguiritigenin-7-O-D-apiosyl-4'-O-D-glucoside] | 1.2% | 
